# Bioassay records: PubChem, The Scripps Research Institute Molecular Screening Center
# The list is not random: actives were taken first. Their share in the collection is about 3.5%.
# GPR151 ag – human GPR151 activation; activation, % at 11.2 µM; PathHunter beta-arrestin GPR151 cells, luminescence; Q8TDV0; actives 1% (n = 650,000); AID 1508602; in the data active = activation above about 4.9%;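 note: 0% = median of compound wells and 100% = cells with positive control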
# Target sequence (Q8TDV0 whole entry, looked up): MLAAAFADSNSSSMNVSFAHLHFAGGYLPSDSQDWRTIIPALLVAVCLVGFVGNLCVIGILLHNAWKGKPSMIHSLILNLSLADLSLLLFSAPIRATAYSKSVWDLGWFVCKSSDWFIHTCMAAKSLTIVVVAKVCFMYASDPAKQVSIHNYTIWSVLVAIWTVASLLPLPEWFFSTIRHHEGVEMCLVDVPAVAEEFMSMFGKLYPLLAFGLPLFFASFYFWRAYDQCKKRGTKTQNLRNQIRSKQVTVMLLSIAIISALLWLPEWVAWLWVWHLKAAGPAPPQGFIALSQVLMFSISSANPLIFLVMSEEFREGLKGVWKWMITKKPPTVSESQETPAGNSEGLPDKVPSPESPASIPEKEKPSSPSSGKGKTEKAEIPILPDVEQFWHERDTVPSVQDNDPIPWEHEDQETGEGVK
# TEAD-YAP inh – TEAD-YAP interaction inhibition; HEK-TIYL cells, TEAD-Gal4/YAP UAS-luciferase luminescence; actives 1.4% (n = 640,000); inhibition, % at 9.12 µM; in the data active = inhibition above about 32%;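 note: 0% = median of test compound wells and 100% = reference inhibitor wells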
# FBW7 activator – activators of human E3 ligase FBW7; AlphaScreen FBW7–phospho-cyclin E peptide binding, activator screen; actives 0.13% (n = 650,000); normalized activity (activation), % at 26.1 µM; Q969H0; in the data active = normalized activity above about 1.9%;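 note: purified mutant Fbw7 with reduced substrate affinity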
# MITF primary – blocks human microphthalmia-associated transcription factor; O75030; AlphaScreen MITF homodimerization, bead proximity signal; inhibition, % at 2.6 µM; actives 0.91% (n = 650,000); AID 1259374; in the data active = inhibition above about 50%;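 note: 0% = vehicle wells with protein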
# * = called active by the depositor; . = no result given; ! = not confirmed by another sample.
SMILES,GPR151 ag,TEAD-YAP inh,FBW7 activator,MITF primary
CCOC(=O)c1ccc(COC(=O)c2ccccc2NC)cc1,-1.0,-9.0,2.2*,-9.1
c1ccc(-c2nc(NC3CCCCC3)c3ccccc3n2)cc1,0.9,7.7,0.0,9.2
CC(=O)Nc1ccc(Nc2nc(N3CCN(c4ccccn4)CC3)nc3c2ncn3-c2ccccc2)cc1,3.7,22.3,-0.2,3.9
CCN(CC)c1ccc(/C=N\Nc2ncc(F)c(N3CCOCC3)n2)c(O)c1,0.0,37.3*,-0.6,61.8*
COc1cccc(-n2nc(C(=O)NCCc3ccc(OC)c(OC)c3)c3ccccc3c2=O)c1,0.9,35.8*,0.0,10.0
Cc1ccc(S(=O)(=O)NC(=O)Nc2ccc(-c3nc4ccc(C)cc4s3)cc2)cc1,-8.6,90.8*,0.1,16.0
O=C(O)Cc1ccc(N2C(=O)/C(=C\c3ccco3)SC2=S)cc1,-1.6,6.2,-0.9,75.8*
CC(C)n1cnc2c(NC3CCN(Cc4ccccc4)CC3)nc(Nc3ccccc3)nc21,-0.1,15.4,-0.2,7.7
CCOC(=O)c1cc(-c2ccccc2)sc1NC(=O)C(CC(C)C)N1C(=O)c2ccccc2C1=O (stereo unspecified),2.2,-4.6,-0.1,0.8
Nc1cccc(-c2nc3cc4ccccc4cc3[nH]2)c1,-7.9,50.2*,0.2,-13.6
NS(=O)(=O)c1ccc(CCNC(=O)CSc2nc3ccsc3c(=O)n2CCCC(=O)NCc2ccc3c(c2)OCO3)cc1,-0.9,8.2,-0.1,6.8
CC(C)n1cnc2c(NCc3nc4ccccc4[nH]3)nc(-c3cccc(N)c3)nc21,2.5,83.7*,-0.2,3.0
CNC(=O)c1ccccc1Nc1cc(Nc2ccc(C(=O)N3CCOCC3)cn2)ncc1C(F)(F)F,-0.7,85.8*,-0.1,-4.4
CCN(Cc1ccccc1)S(=O)(=O)c1ccc(F)c(C(=O)Nc2cc(OC)ccc2OC)c1,-0.8,-6.5,-0.1,-9.2
CC(C)n1cnc2c(NC3CCN(Cc4ccccc4)CC3)nc(-c3ccc(C(=O)N4CCN(C)CC4)cc3)nc21,1.7,58.0*,0.1,-1.4
Cc1ccc(NS(=O)(=O)c2ccc3c(c2)CC(=O)N3)cc1,0.2,17.0,0.3,3.3
CCCCC/C=C\CC(O)/C=C/C=C\C/C=C\CCCC(=O)O (stereo unspecified),-0.7,.,.,-1.2
CC1C(=O)NN=C1C(=O)N/N=C\c1cccnc1 (stereo unspecified),-1.2,35.2*,-0.1,-9.6
C[C@@H](O)[C@@H]1NC(=O)[C@H]2CN(C(=O)c3ccc4ccccc4c3)CCN2C1=O,3.1,5.5,0.0,10.0
CCCc1oc2ccc(NS(=O)(=O)c3ccc(C)cc3)cc2c1C(=O)OCC,0.3,57.1*,0.1,17.4
CN1CCN(C(c2ccc(F)cc2)c2ccc3cccnc3c2O)CC1 (stereo unspecified),0.2,83.5*,-0.2,33.5
COc1ccc(Cc2nnc(Nc3cccc(Cl)c3)[nH]c2=O)cc1,0.5,33.8*,-0.2,2.6
c1cncc(CNc2nc(Nc3nccc4ccccc34)nc3c2ncn3-c2ccsc2)c1,0.1,58.9*,-0.1,33.2
O/C(=C\c1nc2ccccc2nc1/C=C(\O)c1ccccc1)c1ccccc1,-0.7,-30.5,0.0,7.8
Nc1c(-c2ccccc2)cnc2c(-c3ccccc3)cnn12,0.4,40.9*,0.1,-3.6
SMILES,GPR151 ag,TEAD-YAP inh,FBW7 activator,MITF primary
O=C(Nc1cc(=O)[nH]c(=O)[nH]1)c1cc(Cl)ccc1Cl,0.9,51.8*,-0.1,6.6
COc1cc(CNCCCN(C)C)ccc1OCc1ccc(F)cc1Cl,-0.7,34.3*,0.4,-22.6
CCCNc1cc(C)nc(Nc2ccc(-n3ccnc3)cc2)n1,1.3,34.9*,0.0,5.9
CCOc1ccc2nc(N3CCC(C(=O)Nc4ccc(OC)cc4)CC3)sc2c1,1.7,8.6,-0.1,7.6
CCOc1ccc(OCCCOc2ccccc2C(C)=O)cc1,-0.5,-9.1,0.1,-27.3
CCCCNS(=O)(=O)c1ccc2[nH]c3nc(SCC(=O)NC4CCCC4)nnc3c2c1,0.1,0.9,-0.1,-6.1
O=C(NCCc1ccccc1)c1cc(F)c(F)cc1Cl,-1.8,34.5*,0.5,5.9
COc1cc(/C=N/NC(=O)c2cc(Br)ccc2O)ccc1O,-1.9,-8.9,0.1,16.2
COc1ccccc1N1CCN(C(=O)Cn2cc(C=O)c3ccccc32)CC1,0.5,10.6,0.1,5.3
Oc1ccc(/C=N/Nc2ncc(Br)cn2)c(O)c1,-3.1,-36.9,-1.4,65.5*
